Drawing on PubChem BioAssay (NCI), this text covers growth for 14 compounds.

Holding throughout (experiment): NCI-60 one-dose screen, 48 h (100 = growth as untreated, 0 = no growth, -100 = all killed)
Common to all, as to settings: 10 µM

Test [1] concerns T-47D breast.
Test [2] has as its system BT-549 breast.
The test system of test [3] is MDA-MB-435 melanoma.
Test [4] concerns SW-620 colon.
Test [5] deals with MCF7 breast.
Test [6] deals with HCT-116 colon.
Test [7] has as its system HCC-2998 colon.
In test [8] the test system is KM12 colon.
Test [9] has as its system MDA-MB-468 breast.

The panel holds about 83,000 compounds, 20% with a hit somewhere; the sample as a whole holds those more often.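 Testing used 96-well plates and a 48-hour single-concentration exposure. Example: -40 means 40% of the starting cells died.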 Unmarked numbers belong to inactive results. Active and inactive are the calls of the source. Rule for the calls: active = growth percent below 10; inactive = the rest.

As for `O=[N+]([O-])c1ccc(-c2nc(-c3ccccc3)c(-c3ccccc3)n2-c2ccc(S(=O)(=O)Nc3ncccn3)cc2)cc1`, the growth was 10.2% in [1]; 10.7% in [2]; 46.5% in test [3]; 51.1% in test [4]; 29.3% in test [5]; 30.6% in [6]. Further, the growth was 42.9% in test [7], 30.8% in [8] and 40% in [9].

`CN1C/C(=C\c2ccc(O)cc2O)c2[o+]c3cc(O)ccc3cc2C1`: the growth in test [1] was 3.02% (active); in test [2] it was 39.8%; in test [3], 20.4%; in test [4] it was 23.1%; in test [5] it was 11%; in [6], 16.4%. Further, the growth in test [7] was 25.2%; in [8] it was 25%; in test [9], -16.3% (active).

On to `COc1ccc(-c2nc(-c3ccccc3)c(-c3ccccc3)n2-c2ccc(S(=O)(=O)Nc3ncccn3)cc2)cc1OC`, for which the growth is 43.1% in test [1]; 68.3% in test [2]; 95.1% in test [3]; 98.1% in [4]; 71.2% in [5]; 67.4% in test [6]. In addition, the growth in test [7] is 82.8%; in [8] it was 78.3%; in test [9], 67.8%.

For the compound `C=C1CCC2C3(C)COC(c4c(F)cccc4F)OC3CCC2(C)C1C/C=C1/C(=O)OCC1O` (stereo unspecified), the growth in test [1] is 1.57% (active); in [2], -78.4% (active); in test [3], -9.65% (active); in test [4], -41.4% (active); in [5], -12.6% (active); in [6] it was -59.2% (active). The growth was -65% (active) in test [7], -67.5% (active) in test [8] and -24% (active) in [9].

Take `Cc1noc2c(Cc3ccc([N+](=O)[O-])cc3)nn(CC(=O)N/N=C/c3ccc(Cl)cc3)c(=O)c12`: the growth in test [1] is 43.8%; in [2], 56%; in test [3] it was 76.3%; in test [4], 68.2%; in test [5] it was 52.5%; in [6] it was 21.7%. For the same compound, the figures for the growth in test [7], in [8] and in test [9] were 70.7%, 69.7% and 5.37% (active), respectively.

Turning to `COc1nccnc1NS(=O)(=O)c1ccc(NC2=C(Cl)C(=O)c3nc(C)ccc3C2=O)cc1`, the growth in test [1] was 101%; in test [2], 101%; in test [3] it was 103%; in [4], 115%; in test [5], 108%; in [6], 92%. For the same compound, the growth in test [7] was 103%; in test [8], 111%; in test [9], 9.69% (active).

For the compound `COc1ccc(C(=O)/C=C/c2cc(F)cc(C(F)(F)F)c2)cc1S(N)(=O)=O`, the growth in test [1] was 6.93% (active); in test [2] it was -73% (active); in test [3] it was -56.2% (active); in [4], -90.6% (active); in test [5] it was -90.6% (active); in [6], -55% (active). For the same compound, the growth in [7] is -89.6% (active); in test [8], -82.4% (active); in [9], -93.2% (active).

Consider `CN(C)c1ccc(/C=C/c2nc3ccccc3c(=O)n2CC(=O)Nc2ccccc2)cc1`, for which the growth in [1] was 49.3%; in [2], -1.24% (active); in test [3] it was 60.2%; in test [4] it was 57.8%; in test [5] it was 26%; in [6] it was 31.1%. The growth in [7] was 58.2%; in test [8] it was 75.7%; in test [9] it was -4.96% (active).

As for `CCOC(=O)CNC(=O)CN(Cc1ccccc1)C(=O)[C@@]1(C)CCC[C@]2(C)[C@H]3C[C@H]4C(C(C)C)=C[C@]3(CC[C@H]21)[C@@H]1C(=O)OC(=O)[C@@H]14`, the growth in test [1] is 67.4%; in [2], 76.2%; in [3], 78.5%; in test [4] it was 79.4%; in [5], 30.7%; in test [6] it was 37.4%. Moreover, the growth is 69.6% in test [7], 53% in [8] and 48.9% in test [9].

Take `COc1cc(-c2nc3cc(Cl)c(Cl)cc3[nH]2)ccc1OCc1nnc(-c2ccc(Br)cc2)o1`: the growth was -38.4% (active) in [1]; -73.4% (active) in [2]; -18.7% (active) in test [3]; 21.6% in [4]; 5.68% (active) in test [5]; 2.89% (active) in test [6]. Moreover, the growth in test [7] is 69.2%; in test [8] it was 46.1%; in test [9], -10.9% (active).

As to `COc1cc(OC(F)(F)F)ccc1C(=O)Nc1sc2c(c1C#N)CCC(=O)C2`, the growth in test [1] is -4.87% (active); in test [2], 14.1%; in test [3] it was 97.9%; in [4], 31.6%; in test [5] it was 73.2%; in test [6] it was 40.7%. For the same compound, the growth in [7] is 111%; in test [8], 88.1%; in test [9], 77.7%.

In the case of `Cn1c(O)c(N=Nc2nc(-c3cc4ccccc4oc3=O)cs2)c2cc(Br)ccc21`, the growth in test [1] is 82.8%; in [2], 59.6%; in test [3], 106%; in test [4], 99.8%; in test [5] it was 77.4%; in test [6], 48.9%. Further, the growth in test [7] is 97.7%; in test [8] it was 95.5%; in test [9] it was 41.8%.

Take `COc1ccc(-c2cc(C(=O)N=Nc3c(O)[nH]c4ccccc34)c3ccccc3n2)cc1`: the growth in test [1] is 12.1%; in test [2], 72.9%; in test [3] it was 0.986% (active); in test [4], -30.2% (active); in [5] it was -49.6% (active); in test [6], -43.3% (active). Also, the growth is -16.4% (active) in test [7], -11.1% (active) in test [8] and -31.7% (active) in test [9].

As for `CN1C(=O)/C(=C/c2ccc3ncsc3c2)NC1=NC12CC3CC(CC(O)(C3)C1)C2`, the growth in test [1] was 11.7%; in [2], -39.9% (active); in test [3], 27.4%; in [4] it was 5.62% (active); in test [5] it was -20.1% (active); in test [6], 17.3%. The figures for the growth in test [7], in [8] and in [9] were 10.1%, 10.4% and -5.71% (active), respectively.
